Test results from publication PMC7862700, “An all-to-all approach to the identification of sequence-specific readers for epigenetic DNA modifications on cytosine”.

Assays:
Test in all cases: DAPPL (digital affinity profiling via proximity ligation, sequencing); 10 mM Tris-HCl pH 7.5, 50 mM NaCl, 1 mM DTT, 4% glycerol, room temperature, 30 min; GST-TFs on glutathione beads, 16-mer random dsDNA library, 0.1% formaldehyde crosslink after washing; high values mean tight binding
Conditions in all cases: protein: recombinant; tags: N-terminal GST; dsDNA, one strand shown
FLI1 = target: T1, FLI1 (Homo sapiens, UniProt Q01543 1-452)
T1 sequence: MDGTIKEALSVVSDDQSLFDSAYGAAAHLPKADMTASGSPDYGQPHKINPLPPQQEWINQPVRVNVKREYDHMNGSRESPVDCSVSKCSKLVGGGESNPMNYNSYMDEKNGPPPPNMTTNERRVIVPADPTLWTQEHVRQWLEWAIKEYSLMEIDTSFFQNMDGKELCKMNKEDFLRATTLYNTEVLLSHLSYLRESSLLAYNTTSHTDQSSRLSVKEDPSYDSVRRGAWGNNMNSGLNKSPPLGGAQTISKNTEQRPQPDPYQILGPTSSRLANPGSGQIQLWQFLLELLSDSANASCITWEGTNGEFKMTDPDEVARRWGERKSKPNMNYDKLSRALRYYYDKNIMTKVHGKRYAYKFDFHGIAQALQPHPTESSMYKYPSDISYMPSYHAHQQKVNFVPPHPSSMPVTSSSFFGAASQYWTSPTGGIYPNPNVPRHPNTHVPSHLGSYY
Outline: (§1)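 Pools of DNA-barcoded human transcription factors, expressed in yeast as GST fusions on glutathione beads and combined with a tag-only sample, were incubated with 200 nmole of a 16-mer random double-stranded DNA library. Incubation took 30 min at room temperature in Tris/NaCl/DTT/glycerol buffer and was followed by washing, 0.1% formaldehyde crosslinking, proximity ligation (BsaI/T4 ligase, 1 h, 37 °C), PCR amplification and sequencing on an Illumina NextSeq500. Binding signal is the ratio of a hexamer's read frequency for a factor to its frequency for the tag-only sample.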

ELK1 = target: T2, ELK1 (Homo sapiens, UniProt P19419 1-428)
T2 sequence: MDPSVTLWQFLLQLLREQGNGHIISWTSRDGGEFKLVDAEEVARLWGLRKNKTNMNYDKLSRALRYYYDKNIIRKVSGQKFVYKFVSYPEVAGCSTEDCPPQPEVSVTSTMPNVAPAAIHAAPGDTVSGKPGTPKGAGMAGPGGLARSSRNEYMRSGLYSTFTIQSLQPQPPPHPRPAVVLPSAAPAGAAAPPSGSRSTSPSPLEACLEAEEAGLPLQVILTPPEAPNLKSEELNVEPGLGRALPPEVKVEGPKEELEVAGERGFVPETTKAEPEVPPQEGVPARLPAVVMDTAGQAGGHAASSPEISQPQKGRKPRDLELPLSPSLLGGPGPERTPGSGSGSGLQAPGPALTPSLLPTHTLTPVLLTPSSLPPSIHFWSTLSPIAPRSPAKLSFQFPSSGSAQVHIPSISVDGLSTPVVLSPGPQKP
Outline: as §1

GABPA = target: T3, GABPA (Homo sapiens, UniProt Q06546 1-454)
T3 sequence: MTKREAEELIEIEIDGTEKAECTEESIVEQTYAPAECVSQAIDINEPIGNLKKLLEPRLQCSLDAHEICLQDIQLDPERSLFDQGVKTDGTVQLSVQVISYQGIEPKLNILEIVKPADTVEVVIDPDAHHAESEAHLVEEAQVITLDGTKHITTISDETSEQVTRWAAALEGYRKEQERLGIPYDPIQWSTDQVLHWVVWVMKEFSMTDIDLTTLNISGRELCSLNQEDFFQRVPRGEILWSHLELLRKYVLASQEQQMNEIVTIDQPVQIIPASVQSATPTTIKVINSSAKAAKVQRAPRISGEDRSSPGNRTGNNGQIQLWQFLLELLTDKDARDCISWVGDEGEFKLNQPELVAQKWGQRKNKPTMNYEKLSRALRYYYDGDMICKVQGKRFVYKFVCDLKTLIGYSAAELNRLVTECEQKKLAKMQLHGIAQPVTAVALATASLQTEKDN
Outline: as §1

ERG = target: T4, ERG (Homo sapiens, UniProt P11308 1-479)
T4 sequence: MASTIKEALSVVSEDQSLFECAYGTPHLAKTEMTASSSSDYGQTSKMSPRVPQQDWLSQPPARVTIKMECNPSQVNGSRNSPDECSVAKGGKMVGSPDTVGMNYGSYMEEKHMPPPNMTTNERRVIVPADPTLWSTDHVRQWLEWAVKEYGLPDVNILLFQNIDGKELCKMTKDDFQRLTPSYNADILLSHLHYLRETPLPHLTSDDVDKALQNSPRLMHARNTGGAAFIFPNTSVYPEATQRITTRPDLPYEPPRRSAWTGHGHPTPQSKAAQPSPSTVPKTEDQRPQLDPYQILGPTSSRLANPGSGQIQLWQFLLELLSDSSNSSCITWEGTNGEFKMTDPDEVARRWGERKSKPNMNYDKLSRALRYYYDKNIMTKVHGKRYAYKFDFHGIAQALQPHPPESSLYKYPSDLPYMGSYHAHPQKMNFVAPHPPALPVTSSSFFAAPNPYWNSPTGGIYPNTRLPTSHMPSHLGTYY
Outline: as §1

ELF1 = ELF1 (Homo sapiens, UniProt P32519 1-619)
ELF1, sequence (P32519 whole entry): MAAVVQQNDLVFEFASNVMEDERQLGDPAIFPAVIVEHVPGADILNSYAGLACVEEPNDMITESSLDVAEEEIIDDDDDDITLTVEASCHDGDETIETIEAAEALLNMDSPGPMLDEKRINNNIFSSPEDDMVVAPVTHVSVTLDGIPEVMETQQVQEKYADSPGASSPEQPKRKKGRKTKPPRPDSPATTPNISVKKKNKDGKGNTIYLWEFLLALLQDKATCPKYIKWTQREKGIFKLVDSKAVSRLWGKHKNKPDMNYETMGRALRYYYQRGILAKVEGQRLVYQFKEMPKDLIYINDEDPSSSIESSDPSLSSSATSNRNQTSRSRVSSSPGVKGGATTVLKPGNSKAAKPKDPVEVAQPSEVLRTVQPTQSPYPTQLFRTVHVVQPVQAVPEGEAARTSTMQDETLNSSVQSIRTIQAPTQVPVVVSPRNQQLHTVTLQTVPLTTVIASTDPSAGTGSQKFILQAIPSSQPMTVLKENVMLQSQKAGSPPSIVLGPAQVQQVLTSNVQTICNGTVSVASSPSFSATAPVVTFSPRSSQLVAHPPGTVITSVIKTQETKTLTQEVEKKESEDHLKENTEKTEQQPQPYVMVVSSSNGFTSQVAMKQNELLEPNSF
Outline: as §1

EHF = target: T5, EHF (Homo sapiens, UniProt Q9NZC4 1-300)
T5 sequence: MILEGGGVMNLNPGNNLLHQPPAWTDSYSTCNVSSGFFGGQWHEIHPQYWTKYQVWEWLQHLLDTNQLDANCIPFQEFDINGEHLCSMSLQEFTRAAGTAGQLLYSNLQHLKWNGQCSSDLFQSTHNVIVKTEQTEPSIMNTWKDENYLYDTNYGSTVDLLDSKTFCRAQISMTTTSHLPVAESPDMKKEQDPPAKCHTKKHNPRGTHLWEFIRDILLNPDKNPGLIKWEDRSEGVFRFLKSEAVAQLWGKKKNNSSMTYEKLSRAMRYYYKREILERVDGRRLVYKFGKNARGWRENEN
Outline: as §1

SPI1 = SPI1 (Homo sapiens, UniProt P17947 1-270)
Outline: as §1

SPIB = SPIB (Homo sapiens, UniProt Q01892 1-262)
SPIB, sequence (Q01892 whole entry): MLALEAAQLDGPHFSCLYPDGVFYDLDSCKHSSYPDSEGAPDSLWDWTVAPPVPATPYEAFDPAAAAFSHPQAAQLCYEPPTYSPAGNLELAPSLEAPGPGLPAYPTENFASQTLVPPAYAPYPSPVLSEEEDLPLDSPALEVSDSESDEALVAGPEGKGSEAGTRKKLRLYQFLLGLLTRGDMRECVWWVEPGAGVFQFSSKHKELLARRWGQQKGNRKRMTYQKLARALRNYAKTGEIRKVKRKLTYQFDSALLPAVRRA
Outline: as §1

ELK3 = target: T6, ELK3 (Homo sapiens, UniProt P41970 1-407)
T6 sequence: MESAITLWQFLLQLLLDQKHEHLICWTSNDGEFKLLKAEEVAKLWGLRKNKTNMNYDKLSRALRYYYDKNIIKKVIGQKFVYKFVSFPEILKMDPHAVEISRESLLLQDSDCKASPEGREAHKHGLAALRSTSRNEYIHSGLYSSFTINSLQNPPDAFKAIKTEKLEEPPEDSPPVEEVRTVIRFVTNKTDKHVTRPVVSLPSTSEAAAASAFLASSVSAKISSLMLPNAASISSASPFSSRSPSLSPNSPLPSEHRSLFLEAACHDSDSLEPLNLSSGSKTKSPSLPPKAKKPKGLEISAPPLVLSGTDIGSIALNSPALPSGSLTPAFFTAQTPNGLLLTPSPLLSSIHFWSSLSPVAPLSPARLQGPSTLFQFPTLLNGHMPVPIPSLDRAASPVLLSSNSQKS
Outline: as §1

GGACCT
binding signal (FLI1): 1.42 fold enrichment (6-mer frequency, TF over GST control) | binding signal (ELK1): 1.37 fold enrichment (6-mer frequency, TF over GST control) | binding signal (GABPA): 1.41 fold enrichment (6-mer frequency, TF over GST control) | binding signal (ERG): 1.33 fold enrichment (6-mer frequency, TF over GST control) | binding signal (ELF1): 1.35 fold enrichment (6-mer frequency, TF over GST control) | binding signal (EHF): 1.35 fold enrichment (6-mer frequency, TF over GST control) | binding signal (SPI1): 1.28 fold enrichment (6-mer frequency, TF over GST control) | binding signal (SPIB): 1.33 fold enrichment (6-mer frequency, TF over GST control) | binding signal (ELK3): 1.37 fold enrichment (6-mer frequency, TF over GST control)
